Targets with a hit are over-represented here; the source holds about 7,900 in all. About 0.6% of all pairs of compound and target were hits. Values without a mark were called inactive.
What was measured:
Assay in all cases: log2 fold change, soluble protein after heating vs DMSO (PISA); higher = thermal stabilisation; K562 cells, 10 uM, 30 min; active = over 0.2 and 3.5 SD of the protein, either way, in both replicates (recomputed)
erlotinib = compound: C#Cc1cccc(Nc2ncnc3cc(OCCOC)c(OCCOC)cc23)c1 [erlotinib]
Method in brief: (§1)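 Thermal stability values are relative to control samples and come from duplicates. They are expressed as log2 fold changes. For measurement, K562 cells (2×10^6 cells/mL) received 10 μM compound for 30 min, and aliquots were heated for 3 min over 48°C-58°C, pooled, and extracted at 4°C in PBS with 0.5% NP-40. Soluble protein, the supernatant after 21,000xg for 90 min, was quantified by TMTpro 16plex LC-MS/MS with equalised channel sums.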

[1] = compound: C/C(=N\NC(=O)C1=CC(=CC=C1)S(=O)(=O)N2CCOCC2)/C3=C(C=CC(=C3)Cl)O
Method in brief: as §1

[2] = compound: C1=CC(=C(C=C1Cl)C2=NC3=NC=CN=C3C(=N2)NC4=CC=NC=C4)F
Method in brief: as §1

[3] = compound: C1=CC(=CC=C1C2=NC3=C(N2)C=C(C=C3)C(=O)N)OC4=CC=C(C=C4)Cl
Method in brief: as §1

[4] = compound: C1=CC2=C(C=CC(=C2)/C=C\3/C(=O)NC(=NCC4=CC=CS4)S3)N=C1
Method in brief: as §1

[5] = compound: C1=CC2=NC=CN=C2C=C1/C=C/3\C(=O)NC(=O)S3
Method in brief: as §1

[6] = compound: C1=CC=C(C=C1)C2=NC(=C(N2)C3=CC=NC=C3)C4=CC(=C(C=C4)Cl)O
Method in brief: as §1

[7] = compound: C1=CC=C2C(=C1)C3=NNC4=CC=CC(=C43)C2=O
Method in brief: as §1

[8] = compound: C1CCN(C1)C(=O)NC2=CC=CC(=C2)NC3=NC=C(C(=N3)NCCC4=CN=CN4)Br
Method in brief: as §1

[9] = compound: C1CN(CCC1(CC2=CC=C(C=C2)Cl)N)C3=NC=NC4=C3C=CN4
Method in brief: as §1

IRAK-1-4 Inhibitor I = compound: C1COCCN1CCN2C3=CC=CC=C3N=C2NC(=O)C4=CC(=CC=C4)[N+](=O)[O-] [IRAK-1-4 Inhibitor I]
Method in brief: as §1

ibrutinib = compound: C=CC(=O)N1CCC[C@@H](n2nc(-c3ccc(Oc4ccccc4)cc3)c3c(N)ncnc32)C1 [ibrutinib]
Method in brief: as §1

[10] = compound: CC(=O)c1cnc2ccc(-c3cc(Cl)c(O)c(Cl)c3)nc2c1N[C@H]1CC[C@H](CN(C)C)CC1
Method in brief: as §1

ralimetinib = compound: CC(C)(C)Cn1c(N)nc2ccc(-c3[nH]c(C(C)(C)C)nc3-c3ccc(F)cc3)nc21 [ralimetinib]
Method in brief: as §1

[11] = compound: CC(C)(O)CC(=O)NCCn1ccc2ncnc(Nc3ccc(Oc4cccc(C(F)(F)F)c4)c(Cl)c3)c21
Method in brief: as §1

[12] = compound: CC(C)C1=C2N=C(C=C(N2N=C1)NCC3=CC=CC=C3)NCCCCCCN
Method in brief: as §1

[13] = compound: CC(C)C[C@@H](C=O)NC(=O)[C@H](CC(C)C)NC(=O)[C@H](CC(C)C)NC(=O)OCc1ccccc1
Method in brief: as §1

pinometostat = compound: CC(C)N(C[C@H]1O[C@@H](n2cnc3c(N)ncnc32)[C@H](O)[C@@H]1O)[C@H]1C[C@@H](CCc2nc3cc(C(C)(C)C)ccc3[nH]2)C1 [pinometostat]
Method in brief: as §1

[14] = compound: CC1=C(C(CC(=O)N1)C2=CC=C(C=C2)C(F)(F)F)C(=O)NC3=C(C=C4C(=C3)C=NN4)F
Method in brief: as §1

[15] = compound: CC1=C(C2=C(C=C1)C(=O)C3=CC=CC=C3N2CCCN)C
Method in brief: as §1

UniProt Q9NUQ2, sequence (Q9NUQ2 whole entry, looked up): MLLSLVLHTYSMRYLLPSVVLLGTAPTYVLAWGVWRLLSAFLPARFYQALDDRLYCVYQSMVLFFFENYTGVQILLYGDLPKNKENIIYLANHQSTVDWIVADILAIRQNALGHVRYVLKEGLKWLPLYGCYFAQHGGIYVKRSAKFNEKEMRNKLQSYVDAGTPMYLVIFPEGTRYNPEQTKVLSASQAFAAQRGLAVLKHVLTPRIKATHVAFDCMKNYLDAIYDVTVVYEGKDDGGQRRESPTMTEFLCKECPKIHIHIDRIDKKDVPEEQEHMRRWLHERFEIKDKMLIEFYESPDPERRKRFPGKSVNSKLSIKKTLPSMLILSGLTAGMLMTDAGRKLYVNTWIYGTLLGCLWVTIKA
UniProt P15291, sequence (P15291 whole entry, looked up): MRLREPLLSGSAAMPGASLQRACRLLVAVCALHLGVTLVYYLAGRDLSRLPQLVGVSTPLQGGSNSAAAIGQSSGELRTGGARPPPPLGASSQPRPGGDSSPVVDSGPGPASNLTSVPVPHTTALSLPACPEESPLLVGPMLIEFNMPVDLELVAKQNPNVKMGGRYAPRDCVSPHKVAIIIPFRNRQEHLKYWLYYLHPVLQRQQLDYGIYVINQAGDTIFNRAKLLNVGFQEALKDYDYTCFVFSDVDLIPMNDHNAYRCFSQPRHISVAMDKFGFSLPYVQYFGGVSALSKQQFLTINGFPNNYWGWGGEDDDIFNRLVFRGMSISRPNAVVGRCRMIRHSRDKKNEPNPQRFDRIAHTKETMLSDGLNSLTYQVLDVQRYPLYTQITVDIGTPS
UniProt P31749, sequence (P31749 whole entry, looked up): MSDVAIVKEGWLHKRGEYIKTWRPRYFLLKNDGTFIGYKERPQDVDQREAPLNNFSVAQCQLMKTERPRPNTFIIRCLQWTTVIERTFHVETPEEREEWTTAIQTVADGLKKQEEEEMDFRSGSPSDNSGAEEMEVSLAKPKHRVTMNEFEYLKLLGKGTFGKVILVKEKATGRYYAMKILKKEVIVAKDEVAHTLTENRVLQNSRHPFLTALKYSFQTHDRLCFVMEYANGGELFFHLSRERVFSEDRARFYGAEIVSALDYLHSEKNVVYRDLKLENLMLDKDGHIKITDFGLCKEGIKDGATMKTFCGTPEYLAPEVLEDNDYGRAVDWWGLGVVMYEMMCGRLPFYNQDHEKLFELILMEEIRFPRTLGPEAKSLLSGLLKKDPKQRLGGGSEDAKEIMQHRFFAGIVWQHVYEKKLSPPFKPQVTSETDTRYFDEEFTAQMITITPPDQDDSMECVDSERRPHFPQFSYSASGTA
UniProt O43861, sequence (O43861 whole entry, looked up): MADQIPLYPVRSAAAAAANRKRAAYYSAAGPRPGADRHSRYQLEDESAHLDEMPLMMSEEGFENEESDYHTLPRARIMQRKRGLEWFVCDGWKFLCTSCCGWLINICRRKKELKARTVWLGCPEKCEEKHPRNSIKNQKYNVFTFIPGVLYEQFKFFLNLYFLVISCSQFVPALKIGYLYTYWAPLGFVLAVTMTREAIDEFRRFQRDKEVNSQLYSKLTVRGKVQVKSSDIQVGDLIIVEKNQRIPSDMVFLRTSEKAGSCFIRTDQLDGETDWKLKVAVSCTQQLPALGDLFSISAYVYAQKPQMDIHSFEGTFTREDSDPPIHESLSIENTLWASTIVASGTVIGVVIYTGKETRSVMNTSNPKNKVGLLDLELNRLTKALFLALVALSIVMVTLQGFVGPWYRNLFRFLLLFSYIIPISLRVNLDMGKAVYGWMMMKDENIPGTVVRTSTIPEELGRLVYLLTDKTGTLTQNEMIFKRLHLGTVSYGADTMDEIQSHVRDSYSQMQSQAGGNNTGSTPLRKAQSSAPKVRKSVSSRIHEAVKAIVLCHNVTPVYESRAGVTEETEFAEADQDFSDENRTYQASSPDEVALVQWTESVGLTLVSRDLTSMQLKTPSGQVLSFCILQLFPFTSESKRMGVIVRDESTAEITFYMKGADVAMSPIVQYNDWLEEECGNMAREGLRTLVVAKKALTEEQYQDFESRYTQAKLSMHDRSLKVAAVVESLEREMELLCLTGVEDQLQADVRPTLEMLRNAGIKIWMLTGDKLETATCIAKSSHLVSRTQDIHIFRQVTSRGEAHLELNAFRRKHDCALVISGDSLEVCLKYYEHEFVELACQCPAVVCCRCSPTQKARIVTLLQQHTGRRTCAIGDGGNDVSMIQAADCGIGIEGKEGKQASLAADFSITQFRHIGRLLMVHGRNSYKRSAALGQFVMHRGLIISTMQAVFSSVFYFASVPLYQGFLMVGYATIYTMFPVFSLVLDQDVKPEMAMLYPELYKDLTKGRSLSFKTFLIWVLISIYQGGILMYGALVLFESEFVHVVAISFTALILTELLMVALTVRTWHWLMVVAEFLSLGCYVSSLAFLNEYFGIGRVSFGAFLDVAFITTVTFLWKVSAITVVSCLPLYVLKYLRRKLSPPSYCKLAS
UniProt Q9Y673, sequence (Q9Y673 whole entry, looked up): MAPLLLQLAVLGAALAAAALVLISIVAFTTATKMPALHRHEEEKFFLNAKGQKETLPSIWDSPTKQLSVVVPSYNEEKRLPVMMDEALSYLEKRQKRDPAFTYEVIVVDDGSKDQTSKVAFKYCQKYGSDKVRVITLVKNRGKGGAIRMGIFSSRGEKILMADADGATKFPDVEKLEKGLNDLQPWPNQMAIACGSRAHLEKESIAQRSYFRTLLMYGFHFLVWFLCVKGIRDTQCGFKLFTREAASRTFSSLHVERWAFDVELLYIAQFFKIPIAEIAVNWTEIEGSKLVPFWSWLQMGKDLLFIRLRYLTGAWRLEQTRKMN
UniProt P42025, sequence (P42025 whole entry, looked up): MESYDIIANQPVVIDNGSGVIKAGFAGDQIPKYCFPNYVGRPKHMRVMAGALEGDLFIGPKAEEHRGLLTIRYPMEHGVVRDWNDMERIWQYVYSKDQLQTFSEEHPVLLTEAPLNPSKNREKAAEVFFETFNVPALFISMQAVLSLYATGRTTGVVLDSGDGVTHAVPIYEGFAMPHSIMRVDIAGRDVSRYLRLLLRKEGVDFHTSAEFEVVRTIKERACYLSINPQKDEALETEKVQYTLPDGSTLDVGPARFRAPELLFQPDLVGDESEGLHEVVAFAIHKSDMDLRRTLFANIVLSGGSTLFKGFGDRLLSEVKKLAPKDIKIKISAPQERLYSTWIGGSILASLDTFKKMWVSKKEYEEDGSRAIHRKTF
UniProt Q86UU0, sequence (Q86UU0 whole entry, looked up): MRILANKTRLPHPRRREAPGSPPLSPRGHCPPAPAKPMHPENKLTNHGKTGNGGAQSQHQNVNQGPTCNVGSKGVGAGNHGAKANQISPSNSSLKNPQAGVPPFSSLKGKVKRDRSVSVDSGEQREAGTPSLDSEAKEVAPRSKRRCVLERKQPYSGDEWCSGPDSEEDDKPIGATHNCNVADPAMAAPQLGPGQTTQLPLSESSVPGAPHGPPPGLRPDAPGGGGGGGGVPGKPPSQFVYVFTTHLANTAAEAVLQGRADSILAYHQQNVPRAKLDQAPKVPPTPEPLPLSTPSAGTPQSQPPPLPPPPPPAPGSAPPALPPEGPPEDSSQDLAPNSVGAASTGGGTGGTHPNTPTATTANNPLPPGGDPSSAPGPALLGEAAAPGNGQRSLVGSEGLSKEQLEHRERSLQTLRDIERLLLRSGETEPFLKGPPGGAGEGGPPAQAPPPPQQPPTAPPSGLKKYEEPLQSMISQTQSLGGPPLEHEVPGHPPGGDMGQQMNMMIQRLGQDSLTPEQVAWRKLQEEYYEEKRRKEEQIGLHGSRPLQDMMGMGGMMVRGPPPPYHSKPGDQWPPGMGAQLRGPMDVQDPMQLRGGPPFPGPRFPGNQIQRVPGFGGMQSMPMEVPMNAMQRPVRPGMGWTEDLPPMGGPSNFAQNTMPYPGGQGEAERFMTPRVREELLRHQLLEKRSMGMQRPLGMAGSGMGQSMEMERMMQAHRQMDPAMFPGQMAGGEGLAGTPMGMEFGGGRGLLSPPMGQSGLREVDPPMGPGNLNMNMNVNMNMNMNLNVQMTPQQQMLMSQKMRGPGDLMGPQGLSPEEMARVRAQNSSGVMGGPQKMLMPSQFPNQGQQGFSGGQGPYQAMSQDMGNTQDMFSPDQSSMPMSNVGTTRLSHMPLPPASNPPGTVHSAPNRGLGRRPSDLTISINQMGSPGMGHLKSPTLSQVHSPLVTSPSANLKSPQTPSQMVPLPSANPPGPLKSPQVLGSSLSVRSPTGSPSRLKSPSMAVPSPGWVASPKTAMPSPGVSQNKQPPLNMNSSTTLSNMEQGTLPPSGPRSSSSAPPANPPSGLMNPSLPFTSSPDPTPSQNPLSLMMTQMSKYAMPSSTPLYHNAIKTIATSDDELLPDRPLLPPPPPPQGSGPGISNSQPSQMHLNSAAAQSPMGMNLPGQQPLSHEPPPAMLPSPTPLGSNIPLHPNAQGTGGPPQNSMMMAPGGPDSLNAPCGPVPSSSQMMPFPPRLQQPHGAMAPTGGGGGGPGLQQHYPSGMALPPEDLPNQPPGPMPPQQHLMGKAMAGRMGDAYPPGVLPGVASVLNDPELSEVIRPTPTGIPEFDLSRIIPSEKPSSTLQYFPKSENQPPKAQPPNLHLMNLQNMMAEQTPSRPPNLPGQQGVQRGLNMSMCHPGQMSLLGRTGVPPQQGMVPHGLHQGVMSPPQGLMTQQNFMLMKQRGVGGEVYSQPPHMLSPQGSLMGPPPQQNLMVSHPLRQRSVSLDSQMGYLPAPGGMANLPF
UniProt Q9Y679, sequence (Q9Y679 whole entry, looked up): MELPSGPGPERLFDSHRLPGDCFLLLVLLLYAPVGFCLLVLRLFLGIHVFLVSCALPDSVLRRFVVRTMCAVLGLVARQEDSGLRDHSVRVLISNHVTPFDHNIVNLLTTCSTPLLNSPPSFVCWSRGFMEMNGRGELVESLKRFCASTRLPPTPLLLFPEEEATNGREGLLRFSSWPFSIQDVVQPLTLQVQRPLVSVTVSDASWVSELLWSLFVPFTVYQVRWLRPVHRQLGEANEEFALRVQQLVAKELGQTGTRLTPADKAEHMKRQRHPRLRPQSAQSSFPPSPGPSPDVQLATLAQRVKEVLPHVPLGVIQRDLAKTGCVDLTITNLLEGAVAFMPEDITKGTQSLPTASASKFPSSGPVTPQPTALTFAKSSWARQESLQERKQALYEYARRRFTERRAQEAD

Target | log2 fold change (erlotinib) | log2 fold change [1] | log2 fold change [2] | log2 fold change [3] | log2 fold change [4] | log2 fold change [5] | log2 fold change [6] | log2 fold change [7] | log2 fold change [8] | log2 fold change [9] | log2 fold change (IRAK-1-4 Inhibitor I) | log2 fold change (ibrutinib) | log2 fold change [10] | log2 fold change (ralimetinib) | log2 fold change [11] | log2 fold change [12] | log2 fold change [13] | log2 fold change (pinometostat) | log2 fold change [14] | log2 fold change [15]
BECN1 (UniProt Q14457) | -0.007 | -0.035 | 0.043 | -0.042 | -0.001 | 0.085 | -0.043 | 0.008 | 0.002 | -0.042 | -0.003 | -0.018 | 0.003 | -0.004 | -0.011 | -0.031 | -0.015 | -0.032 | -0.058 | 0.084
ATP9B (UniProt O43861) | 0.406 (active) | 0.099 | 0.01 | -0.132 | -0.029 | -0.045 | 0.033 | -0.038 | 0.027 | -0.064 | 0.061 | -0.068 | -0.034 | -0.077 | -0.054 | -0.071 | -0.024 | -0.064 | -0.004 | 0.003
BCL9L (UniProt Q86UU0) | 0.01 | -0.256 | -0.008 | 0.049 | 0.036 | -0.048 | -0.128 | 0.07 | -0.052 | 0.091 | -0.045 | 0 | 0.04 | -0.024 | -0.009 | 0.015 | 0.092 | 0.013 | 0.006 | 0.101
AKT1 (UniProt P31749) | 0.095 | 0.034 | 0.101 | -0.067 | 0 | 0.184 | 0.117 | 0.059 | -0.026 | 0.164 | -0.014 | -0.244 | 0.03 | -0.023 | 0.01 | -0.141 | 0.07 | -0.051 | -0.161 | -0.038
B4GALT1 (UniProt P15291) | -0.095 | 0.07 | -0.018 | 0.047 | -0.033 | 0.07 | -0.035 | 0.024 | -0.078 | 0.017 | 0.034 | -0.057 | -0.019 | 0.094 | 0.094 | -0.294 (active) | 0.017 | -0.051 | 0.006 | -0.03
ATG4B isoform 2 (UniProt Q9Y4P1) | -0.008 | 0.078 | 0.017 | 0.178 | 0.118 | 0.089 | 0.143 | -0.046 | -0.087 | -0.033 | 0.127 | -0.038 | -0.102 | 0.134 | -0.194 | -0.299 | -0.137 | -0.013 | -0.031 | 0.114
AHCYL1 (UniProt O43865) | 0.083 | -0.032 | -0.008 | -0.042 | 0.001 | 0.086 | 0.09 | 0.118 | 0.077 | 0.104 | 0.035 | 0.062 | 0.337 (active) | 0.008 | -0.016 | 0.014 | 0.001 | -0.048 | -0.033 | -0.004
ACAP2 (UniProt Q15057) | -0.002 | 0.054 | 0.062 | -0.05 | 0.056 | 0.037 | -0.032 | -0.012 | -0.042 | -0.013 | -0.033 | -0.012 | -0.038 | 0 | -0.031 | -0.065 | 0.061 | 0.029 | -0.036 | 0.004
ALG5 (UniProt Q9Y673) | -0.008 | 0.014 | 0.071 | 0.008 | 0.023 | 0.003 | 0.009 | 0.048 | -0.026 | -0.007 | 0.026 | -0.043 | -0.281 (active) | 0.009 | -0.009 | -0.004 | 0 | -0.002 | -0.057 | 0.07
ACTR1B (UniProt P42025) | -0.13 | -0.048 | -0.145 | 0.041 | 0.02 | 0.002 | -0.037 | -0.017 | -0.02 | 0.011 | 0.066 | 0.003 | -0.041 | 0.07 | -0.065 | 0.042 | -0.071 | 0.003 | -0.099 | -0.013
ACADVL isoform 3 (UniProt P49748) | 0.008 | 0.015 | 0.035 | 0.291 (active) | 0.023 | 0.055 | 0.027 | 0.155 | 0.025 | 0.043 | 0.038 | -0.002 | 0.005 | -0.015 | -0.016 | -0.013 | -0.025 | -0.067 | -0.032 | 0.002
BYSL (UniProt Q13895) | -0.009 | 0.014 | -0.05 | -0.006 | -0.046 | 0.027 | -0.018 | 0.075 | -0.042 | -0.289 | -0.115 | -0.054 | 0.043 | 0.051 | -0.11 | -0.109 | 0.092 | 0.118 | -0.007 | -0.495 (active)
ATP23 (UniProt Q9Y6H3) | 0.021 | -0.079 | -0.017 | 0.033 | 0.051 | 0.027 | 0.009 | 0.033 | 0.007 | -0.014 | 0.091 | -0.009 | -0.004 | -0.043 | 0.02 | -0.136 | 0.025 | -0.014 | 0.011 | -0.01
AGPAT5 (UniProt Q9NUQ2) | 0.042 | -0.019 | -0.003 | 0.014 | 0.009 | 0.048 | 0.07 | -0.001 | -0.017 | 0.079 | 0.047 | 0.003 | 0.062 | -0.037 | 0.03 | -0.163 | 0.002 | 0.007 | -0.001 | 0.021
AUP1 (UniProt Q9Y679) | 0.018 | 0.055 | 0.068 | 0.049 | 0.006 | 0.055 | 0.078 | 0.004 | -0.031 | -0.018 | 0.035 | -0.026 | 0.003 | 0.007 | -0.164 | -0.482 (active) | -0.033 | 0.011 | -0.036 | 0.08

From the supplement of paper PMC10849652
